# Columns and labels:
# Assay in all cases: DAPPL (digital affinity profiling via proximity ligation, sequencing); 10 mM Tris-HCl pH 7.5, 50 mM NaCl, 1 mM DTT, 4% glycerol, room temperature, 30 min; GST-TFs on glutathione beads, 16-mer random dsDNA library, 0.1% formaldehyde crosslink after washing; high values mean tight binding
# Conditions in all cases: protein: recombinant; tags: N-terminal GST; dsDNA, one strand shown
# [1] = target: T1, ELK1 (Homo sapiens, UniProt P19419 1-428)
# T1 sequence: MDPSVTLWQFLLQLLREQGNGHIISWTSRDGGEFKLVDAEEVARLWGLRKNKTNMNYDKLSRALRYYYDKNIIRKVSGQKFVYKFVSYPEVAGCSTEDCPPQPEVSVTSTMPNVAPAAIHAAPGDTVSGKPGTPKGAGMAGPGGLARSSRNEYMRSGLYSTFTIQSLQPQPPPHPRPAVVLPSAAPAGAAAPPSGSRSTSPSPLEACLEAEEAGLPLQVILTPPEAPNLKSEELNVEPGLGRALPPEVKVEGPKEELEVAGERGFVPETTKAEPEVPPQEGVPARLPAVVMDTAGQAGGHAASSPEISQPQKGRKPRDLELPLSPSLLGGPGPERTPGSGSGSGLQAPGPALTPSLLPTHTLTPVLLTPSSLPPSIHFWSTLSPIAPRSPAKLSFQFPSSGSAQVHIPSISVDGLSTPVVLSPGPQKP
# Procedure, shortened: (§1)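 Human transcription factors were made in yeast as GST fusions, captured on glutathione beads and barcoded with DNA. With a tag-only sample included, the pool was incubated with 200 nmole of a random double-stranded 16-mer DNA library in Tris/NaCl/DTT/glycerol buffer at room temperature for 30 min, then crosslinked with 0.1% formaldehyde after washing, ligated by proximity, amplified and sequenced. For binding signal, each hexamer's read frequency for a factor is divided by its frequency for the tag-only sample.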
# [2] = target: T2, GABPA (Homo sapiens, UniProt Q06546 1-454)
# T2 sequence: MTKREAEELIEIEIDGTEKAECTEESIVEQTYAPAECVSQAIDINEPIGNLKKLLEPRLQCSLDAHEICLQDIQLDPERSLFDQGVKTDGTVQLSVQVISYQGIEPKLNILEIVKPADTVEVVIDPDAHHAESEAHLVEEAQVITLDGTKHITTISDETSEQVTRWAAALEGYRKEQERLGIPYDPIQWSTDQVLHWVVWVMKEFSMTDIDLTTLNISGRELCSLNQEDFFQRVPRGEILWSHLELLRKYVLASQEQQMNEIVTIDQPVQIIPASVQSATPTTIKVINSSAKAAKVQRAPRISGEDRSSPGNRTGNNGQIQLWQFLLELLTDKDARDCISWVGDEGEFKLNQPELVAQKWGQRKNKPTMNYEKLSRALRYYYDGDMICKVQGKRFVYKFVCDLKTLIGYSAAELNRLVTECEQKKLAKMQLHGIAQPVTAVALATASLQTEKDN
# Procedure, shortened: as §1
# [3] = target: T3, ERG (Homo sapiens, UniProt P11308 1-479)
# T3 sequence: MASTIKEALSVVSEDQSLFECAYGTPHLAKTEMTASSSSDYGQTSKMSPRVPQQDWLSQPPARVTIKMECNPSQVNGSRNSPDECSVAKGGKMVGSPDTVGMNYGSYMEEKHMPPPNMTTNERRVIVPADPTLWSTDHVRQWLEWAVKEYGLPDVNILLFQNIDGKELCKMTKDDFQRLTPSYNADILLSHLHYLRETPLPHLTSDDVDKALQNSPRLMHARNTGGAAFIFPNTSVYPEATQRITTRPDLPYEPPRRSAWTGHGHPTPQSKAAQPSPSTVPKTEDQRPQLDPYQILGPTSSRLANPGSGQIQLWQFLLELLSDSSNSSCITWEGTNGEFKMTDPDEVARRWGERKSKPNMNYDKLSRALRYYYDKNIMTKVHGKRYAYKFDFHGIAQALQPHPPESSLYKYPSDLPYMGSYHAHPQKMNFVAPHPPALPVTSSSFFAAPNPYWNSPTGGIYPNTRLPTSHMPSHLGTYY
# Procedure, shortened: as §1
# [4] = target: ELF1 (Homo sapiens, UniProt P32519 1-619)
# Procedure, shortened: as §1
# [5] = target: SPIB (Homo sapiens, UniProt Q01892 1-262)
# Procedure, shortened: as §1
# [6] = target: T4, ELK3 (Homo sapiens, UniProt P41970 1-407)
# T4 sequence: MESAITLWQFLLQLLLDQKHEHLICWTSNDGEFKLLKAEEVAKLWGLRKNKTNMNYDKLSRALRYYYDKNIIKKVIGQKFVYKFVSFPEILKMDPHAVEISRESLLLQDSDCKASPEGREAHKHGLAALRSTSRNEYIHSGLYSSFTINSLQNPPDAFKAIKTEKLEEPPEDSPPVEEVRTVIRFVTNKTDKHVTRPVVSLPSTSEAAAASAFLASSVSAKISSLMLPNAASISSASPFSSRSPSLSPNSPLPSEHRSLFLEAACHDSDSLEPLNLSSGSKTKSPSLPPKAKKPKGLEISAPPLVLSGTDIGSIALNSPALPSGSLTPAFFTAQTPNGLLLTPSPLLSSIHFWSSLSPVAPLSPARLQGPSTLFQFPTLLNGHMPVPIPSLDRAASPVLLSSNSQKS
# Procedure, shortened: as §1
# [7] = target: T5, SPIC (Homo sapiens, UniProt Q8N5J4 1-248)
# T5 sequence: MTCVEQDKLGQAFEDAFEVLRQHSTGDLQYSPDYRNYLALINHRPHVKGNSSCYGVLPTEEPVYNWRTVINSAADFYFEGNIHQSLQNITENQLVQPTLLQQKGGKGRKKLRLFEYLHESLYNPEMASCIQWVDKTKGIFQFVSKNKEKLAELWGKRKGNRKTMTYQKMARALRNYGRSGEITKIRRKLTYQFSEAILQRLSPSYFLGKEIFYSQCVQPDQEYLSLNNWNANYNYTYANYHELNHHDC
# Procedure, shortened: as §1
# [8] = target: ELF4 (Homo sapiens, UniProt Q99607 1-663)
# Procedure, shortened: as §1
# [9] = target: T6, ELK4 (Homo sapiens, UniProt P28324-2 1-405)
# T6 sequence: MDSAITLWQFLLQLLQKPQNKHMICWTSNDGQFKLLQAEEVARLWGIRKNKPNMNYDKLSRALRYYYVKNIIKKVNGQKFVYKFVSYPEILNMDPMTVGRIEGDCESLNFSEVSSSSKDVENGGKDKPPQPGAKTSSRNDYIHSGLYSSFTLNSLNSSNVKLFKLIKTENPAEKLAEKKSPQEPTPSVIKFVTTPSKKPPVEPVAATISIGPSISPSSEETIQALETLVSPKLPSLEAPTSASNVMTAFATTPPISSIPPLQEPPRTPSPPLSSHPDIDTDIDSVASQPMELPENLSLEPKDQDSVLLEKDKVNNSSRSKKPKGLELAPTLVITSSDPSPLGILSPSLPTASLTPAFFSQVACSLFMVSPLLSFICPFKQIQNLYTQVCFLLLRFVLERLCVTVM
# Procedure, shortened: as §1
# [10] = target: T7, ELF3 (Homo sapiens, UniProt P78545 1-371)
# T7 sequence: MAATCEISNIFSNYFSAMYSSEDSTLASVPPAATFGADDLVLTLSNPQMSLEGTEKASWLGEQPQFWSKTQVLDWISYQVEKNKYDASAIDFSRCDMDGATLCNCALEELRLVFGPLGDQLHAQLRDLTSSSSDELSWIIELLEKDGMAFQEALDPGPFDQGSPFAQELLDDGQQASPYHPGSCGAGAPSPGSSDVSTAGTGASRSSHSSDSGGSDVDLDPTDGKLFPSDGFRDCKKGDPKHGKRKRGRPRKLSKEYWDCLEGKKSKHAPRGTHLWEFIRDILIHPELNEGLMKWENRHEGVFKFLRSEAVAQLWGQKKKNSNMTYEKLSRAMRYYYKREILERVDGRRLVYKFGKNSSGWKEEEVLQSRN
# Procedure, shortened: as §1
# [11] = target: ETV1 (Homo sapiens, UniProt P50549 1-477)
# Procedure, shortened: as §1
# [12] = target: T8, ERF (Homo sapiens, UniProt P50548 1-548)
# T8 sequence: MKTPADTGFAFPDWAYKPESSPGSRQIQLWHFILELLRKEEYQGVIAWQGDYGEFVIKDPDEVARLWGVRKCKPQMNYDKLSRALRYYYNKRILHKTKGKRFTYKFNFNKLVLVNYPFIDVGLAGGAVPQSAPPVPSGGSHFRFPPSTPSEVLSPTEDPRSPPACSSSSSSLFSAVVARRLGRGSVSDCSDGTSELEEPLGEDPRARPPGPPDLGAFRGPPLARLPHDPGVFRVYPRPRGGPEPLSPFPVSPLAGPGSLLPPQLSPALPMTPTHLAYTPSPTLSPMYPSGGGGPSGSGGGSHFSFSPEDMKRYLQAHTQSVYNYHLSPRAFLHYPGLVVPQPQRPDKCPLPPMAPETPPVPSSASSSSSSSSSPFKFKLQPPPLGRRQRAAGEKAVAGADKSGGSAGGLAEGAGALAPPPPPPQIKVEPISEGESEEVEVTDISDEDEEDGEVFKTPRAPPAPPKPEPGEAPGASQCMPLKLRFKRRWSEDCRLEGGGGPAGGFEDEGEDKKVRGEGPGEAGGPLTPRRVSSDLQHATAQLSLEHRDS
# Procedure, shortened: as §1
# [13] = target: T9, ETV3L (Homo sapiens, UniProt Q6ZN32 1-361)
# T9 sequence: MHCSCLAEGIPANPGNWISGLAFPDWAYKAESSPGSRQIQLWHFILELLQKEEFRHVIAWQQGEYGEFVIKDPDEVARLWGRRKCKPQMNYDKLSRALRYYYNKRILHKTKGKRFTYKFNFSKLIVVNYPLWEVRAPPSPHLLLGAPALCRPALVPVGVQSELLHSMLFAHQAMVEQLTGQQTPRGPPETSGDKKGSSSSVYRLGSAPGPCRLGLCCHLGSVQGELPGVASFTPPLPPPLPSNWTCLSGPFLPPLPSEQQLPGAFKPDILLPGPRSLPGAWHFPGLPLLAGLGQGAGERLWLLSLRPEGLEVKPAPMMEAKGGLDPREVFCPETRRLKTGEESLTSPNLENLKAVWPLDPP
# Procedure, shortened: as §1
# [14] = target: T10, ETS2 (Homo sapiens, UniProt P15036 1-469)
# T10 sequence: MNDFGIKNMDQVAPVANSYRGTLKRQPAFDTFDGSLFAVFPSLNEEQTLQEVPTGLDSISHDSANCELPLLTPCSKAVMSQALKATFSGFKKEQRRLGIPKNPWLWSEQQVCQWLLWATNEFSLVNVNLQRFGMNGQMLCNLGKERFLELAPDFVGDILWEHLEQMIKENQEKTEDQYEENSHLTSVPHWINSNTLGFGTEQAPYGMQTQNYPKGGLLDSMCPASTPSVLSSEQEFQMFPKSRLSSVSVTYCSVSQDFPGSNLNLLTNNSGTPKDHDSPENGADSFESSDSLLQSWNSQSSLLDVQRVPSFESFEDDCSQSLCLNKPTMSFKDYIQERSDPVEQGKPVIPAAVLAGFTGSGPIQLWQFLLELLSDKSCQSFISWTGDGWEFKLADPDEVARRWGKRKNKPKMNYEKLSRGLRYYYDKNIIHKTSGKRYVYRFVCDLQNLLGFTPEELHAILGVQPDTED
# Procedure, shortened: as §1
# [15] = target: T11, SPDEF (Homo sapiens, UniProt O95238 1-335)
# T11 sequence: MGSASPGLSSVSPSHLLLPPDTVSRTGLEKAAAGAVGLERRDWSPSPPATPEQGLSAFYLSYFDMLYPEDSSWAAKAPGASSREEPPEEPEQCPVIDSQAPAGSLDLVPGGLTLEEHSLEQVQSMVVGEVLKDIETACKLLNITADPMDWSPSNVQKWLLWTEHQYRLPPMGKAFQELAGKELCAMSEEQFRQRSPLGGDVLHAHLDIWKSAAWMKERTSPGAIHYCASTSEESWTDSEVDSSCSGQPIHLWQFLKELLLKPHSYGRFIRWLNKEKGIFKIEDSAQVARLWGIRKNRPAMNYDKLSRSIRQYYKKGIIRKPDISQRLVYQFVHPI
# Procedure, shortened: as §1
# [16] = target: T12, ETV7 (Homo sapiens, UniProt Q9Y603 1-341)
# T12 sequence: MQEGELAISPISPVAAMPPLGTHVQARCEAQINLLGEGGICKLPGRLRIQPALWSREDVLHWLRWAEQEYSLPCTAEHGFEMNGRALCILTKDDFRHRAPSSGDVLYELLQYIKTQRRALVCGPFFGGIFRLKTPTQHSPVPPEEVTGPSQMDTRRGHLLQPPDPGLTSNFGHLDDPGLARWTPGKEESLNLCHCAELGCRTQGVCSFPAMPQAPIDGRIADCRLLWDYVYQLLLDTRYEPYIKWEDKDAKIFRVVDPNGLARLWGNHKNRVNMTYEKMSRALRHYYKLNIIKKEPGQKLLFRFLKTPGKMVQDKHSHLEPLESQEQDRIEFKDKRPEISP
# Procedure, shortened: as §1
# [17] = target: T13, ETV3 (Homo sapiens, UniProt P41162-2 1-143)
# T13 sequence: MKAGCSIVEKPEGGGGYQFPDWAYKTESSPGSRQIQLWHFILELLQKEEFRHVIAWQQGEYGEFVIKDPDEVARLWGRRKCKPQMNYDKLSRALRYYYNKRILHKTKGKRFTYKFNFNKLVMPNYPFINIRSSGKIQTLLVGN
# Procedure, shortened: as §1
# [18] = target: ETV6 (Homo sapiens, UniProt P41212 1-452)
# Procedure, shortened: as §1
# Sequence of ELF1 (P32519 whole entry): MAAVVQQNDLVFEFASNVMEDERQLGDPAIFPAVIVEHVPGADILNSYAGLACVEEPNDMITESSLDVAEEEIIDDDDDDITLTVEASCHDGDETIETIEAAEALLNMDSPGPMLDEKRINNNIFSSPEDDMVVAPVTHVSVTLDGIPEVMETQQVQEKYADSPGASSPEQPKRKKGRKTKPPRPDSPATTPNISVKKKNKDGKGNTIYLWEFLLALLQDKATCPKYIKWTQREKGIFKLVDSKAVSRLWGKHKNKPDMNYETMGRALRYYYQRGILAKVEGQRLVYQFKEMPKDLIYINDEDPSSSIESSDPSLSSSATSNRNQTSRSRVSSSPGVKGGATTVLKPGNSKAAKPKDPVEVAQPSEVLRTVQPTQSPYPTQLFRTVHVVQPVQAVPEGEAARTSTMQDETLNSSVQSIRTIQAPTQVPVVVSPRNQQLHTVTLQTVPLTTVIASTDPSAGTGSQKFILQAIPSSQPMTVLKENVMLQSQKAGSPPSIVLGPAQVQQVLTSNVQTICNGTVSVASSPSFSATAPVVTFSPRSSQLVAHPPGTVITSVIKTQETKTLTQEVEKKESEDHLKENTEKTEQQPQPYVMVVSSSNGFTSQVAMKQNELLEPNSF
# Sequence of SPIB (Q01892 whole entry): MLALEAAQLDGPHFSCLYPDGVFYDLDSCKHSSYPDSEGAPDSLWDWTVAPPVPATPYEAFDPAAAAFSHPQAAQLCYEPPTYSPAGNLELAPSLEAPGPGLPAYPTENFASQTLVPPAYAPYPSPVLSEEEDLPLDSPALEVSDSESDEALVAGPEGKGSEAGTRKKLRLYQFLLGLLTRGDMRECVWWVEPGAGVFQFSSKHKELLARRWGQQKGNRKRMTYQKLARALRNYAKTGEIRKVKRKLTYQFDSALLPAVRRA
# Sequence of ETV1 (P50549 whole entry): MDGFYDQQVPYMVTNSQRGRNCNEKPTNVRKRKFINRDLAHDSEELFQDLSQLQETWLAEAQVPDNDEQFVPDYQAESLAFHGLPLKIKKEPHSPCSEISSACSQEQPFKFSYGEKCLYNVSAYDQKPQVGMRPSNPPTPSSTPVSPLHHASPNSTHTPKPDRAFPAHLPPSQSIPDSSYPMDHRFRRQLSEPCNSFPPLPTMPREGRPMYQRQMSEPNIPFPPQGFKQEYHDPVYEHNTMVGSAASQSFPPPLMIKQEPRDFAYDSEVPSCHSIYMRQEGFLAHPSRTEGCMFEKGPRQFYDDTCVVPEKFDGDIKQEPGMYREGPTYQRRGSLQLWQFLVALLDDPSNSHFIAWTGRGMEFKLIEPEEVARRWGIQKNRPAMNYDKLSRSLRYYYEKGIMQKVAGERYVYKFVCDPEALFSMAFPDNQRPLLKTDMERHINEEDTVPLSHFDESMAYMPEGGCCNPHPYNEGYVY
# Sequence of ETV6 (P41212 whole entry): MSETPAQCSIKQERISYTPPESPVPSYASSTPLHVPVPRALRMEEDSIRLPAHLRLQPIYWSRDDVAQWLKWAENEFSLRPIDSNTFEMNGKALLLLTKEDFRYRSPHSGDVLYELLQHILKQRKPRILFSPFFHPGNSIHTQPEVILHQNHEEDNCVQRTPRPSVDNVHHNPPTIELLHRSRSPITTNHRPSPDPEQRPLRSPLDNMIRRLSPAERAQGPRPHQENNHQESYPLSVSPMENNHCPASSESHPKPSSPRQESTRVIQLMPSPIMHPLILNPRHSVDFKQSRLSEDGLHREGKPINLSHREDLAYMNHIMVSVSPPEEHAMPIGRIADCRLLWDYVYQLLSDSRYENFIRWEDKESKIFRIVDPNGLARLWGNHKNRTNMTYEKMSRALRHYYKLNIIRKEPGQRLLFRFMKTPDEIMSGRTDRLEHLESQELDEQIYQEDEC
# Sequence of ELF4 (Q99607 whole entry): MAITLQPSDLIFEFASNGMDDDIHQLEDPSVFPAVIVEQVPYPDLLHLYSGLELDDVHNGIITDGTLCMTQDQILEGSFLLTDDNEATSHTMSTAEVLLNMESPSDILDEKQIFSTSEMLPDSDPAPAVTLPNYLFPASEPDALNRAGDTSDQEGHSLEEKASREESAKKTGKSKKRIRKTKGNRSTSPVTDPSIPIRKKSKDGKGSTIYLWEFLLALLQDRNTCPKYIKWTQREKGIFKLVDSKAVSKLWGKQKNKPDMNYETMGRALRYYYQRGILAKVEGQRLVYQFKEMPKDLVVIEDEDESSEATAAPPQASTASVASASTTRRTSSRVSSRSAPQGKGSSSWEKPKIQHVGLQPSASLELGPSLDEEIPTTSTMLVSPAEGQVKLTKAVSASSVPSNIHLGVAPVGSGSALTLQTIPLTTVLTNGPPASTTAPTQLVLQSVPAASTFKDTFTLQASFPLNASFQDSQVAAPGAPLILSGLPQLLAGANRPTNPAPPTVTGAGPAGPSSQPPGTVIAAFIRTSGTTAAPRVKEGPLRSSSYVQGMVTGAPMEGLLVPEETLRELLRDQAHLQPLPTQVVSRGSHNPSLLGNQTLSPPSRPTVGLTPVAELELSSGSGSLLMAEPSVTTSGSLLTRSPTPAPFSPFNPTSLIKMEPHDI
sequence,measurement,setting,value
ATAAGA,binding signal,[1],"1.12 fold enrichment (6-mer frequency, TF over GST control)"
same,binding signal,[2],"1.08 fold enrichment (6-mer frequency, TF over GST control)"
same,binding signal,[3],"1.11 fold enrichment (6-mer frequency, TF over GST control)"
same,binding signal,[4],"1.04 fold enrichment (6-mer frequency, TF over GST control)"
same,binding signal,[5],"1.04 fold enrichment (6-mer frequency, TF over GST control)"
same,binding signal,[6],"1.13 fold enrichment (6-mer frequency, TF over GST control)"
same,binding signal,[7],"1.03 fold enrichment (6-mer frequency, TF over GST control)"
same,binding signal,[8],"1.06 fold enrichment (6-mer frequency, TF over GST control)"
same,binding signal,[9],"1.11 fold enrichment (6-mer frequency, TF over GST control)"
same,binding signal,[10],"1.04 fold enrichment (6-mer frequency, TF over GST control)"
same,binding signal,[11],"1.1 fold enrichment (6-mer frequency, TF over GST control)"
same,binding signal,[12],"1.14 fold enrichment (6-mer frequency, TF over GST control)"
same,binding signal,[13],"1.05 fold enrichment (6-mer frequency, TF over GST control)"
same,binding signal,[14],"1.09 fold enrichment (6-mer frequency, TF over GST control)"
same,binding signal,[15],"1.15 fold enrichment (6-mer frequency, TF over GST control)"
same,binding signal,[16],"1.04 fold enrichment (6-mer frequency, TF over GST control)"
same,binding signal,[17],"1.07 fold enrichment (6-mer frequency, TF over GST control)"
same,binding signal,[18],"1.07 fold enrichment (6-mer frequency, TF over GST control)"

# From PMC7862700, “An all-to-all approach to the identification of sequence-specific readers for epigenetic DNA modifications on cytosine”
